In PubChem BioAssay (NCATS):
Results filed as inconclusive are left out. Calls of active or inactive are those of the source. The call rests on the fitted dose curve; in most records, active means well fitted curve in the direction sought with a large enough effect; inconclusive means small, poorly fitted or top-dose-only effect, or another doubt; inactive means no such curve, though single readings can be large; an effect the other way counts as inactive or inconclusive.

Experiments:
[1] = target: ATP-dependent 6-phosphofructokinase (Trypanosoma brucei brucei) (UniProt O15648); assay: qHTS Assay to Find Inhibitors of T. brucei phosphofructokinase: hit validation (AID 492961);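 further: luminescence reports ADP formed as PFK phosphorylates fructose-6-phosphate with ATP; on the % scale 0 is the no-effect control and ±100 the full control effect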
Chain of ATP-dependent 6-phosphofructokinase (Trypanosoma brucei brucei) (O15648 whole entry, looked up): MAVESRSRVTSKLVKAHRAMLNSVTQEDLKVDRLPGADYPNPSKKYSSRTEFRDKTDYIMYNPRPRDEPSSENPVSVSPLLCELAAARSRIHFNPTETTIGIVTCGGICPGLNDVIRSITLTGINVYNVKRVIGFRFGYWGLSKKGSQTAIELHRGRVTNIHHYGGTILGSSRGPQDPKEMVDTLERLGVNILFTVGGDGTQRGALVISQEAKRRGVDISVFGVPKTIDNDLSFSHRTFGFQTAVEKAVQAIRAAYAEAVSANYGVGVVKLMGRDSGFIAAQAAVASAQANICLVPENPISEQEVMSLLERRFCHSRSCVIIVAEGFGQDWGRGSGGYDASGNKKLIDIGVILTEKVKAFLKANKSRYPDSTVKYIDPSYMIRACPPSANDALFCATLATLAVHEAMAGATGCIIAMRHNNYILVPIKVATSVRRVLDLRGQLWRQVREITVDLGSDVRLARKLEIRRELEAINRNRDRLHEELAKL
Summary of the method: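 Percent activity derived from corrected luminescence, normalized between 0x and 1x enzyme controls, then fitted to concentration-response curves. Conditions: 1.25 nM PFK, 0.1 mM ATP, 0.5 mM F6P, 45 min RT.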

[2] = qHTS profiling for inhibitors of Plasmodium falciparum proliferation (AID 504749);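 further: 0% = DMSO vehicle and full inhibition = artemisinin control; nearly all actives have a fitted effect of over 60% in size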; conditions: P. falciparum in erythrocytes, SYBR Green DNA, 72 h, at 28.7 µM (top of the series)
Summary of the method: (§1)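 P. falciparum-infected erythrocytes (0.3% parasitemia, 2.5% hematocrit final) were exposed to compounds for 72 h at 37 C in 5% CO2, then lysed with SYBR Green buffer overnight at room temperature; parasite DNA fluorescence was normalized to artemisinin and DMSO controls.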

3D7 = assay: as above; conditions: P. falciparum in erythrocytes, SYBR Green DNA, 72 h; series mostly up to 28.7 µM
Summary of the method: as §1

AA1029 = assay: as above; conditions: P. falciparum in erythrocytes, SYBR Green DNA, 72 h; series mostly up to 28.7 µM
Summary of the method: as §1

AS120 = assay: as above; conditions: P. falciparum in erythrocytes, SYBR Green DNA, 72 h; series mostly up to 28.7 µM
Summary of the method: as §1

ATS189 = assay: as above; conditions: P. falciparum in erythrocytes, SYBR Green DNA, 72 h; series mostly up to 28.7 µM
Summary of the method: as §1

CP185 = assay: as above; conditions: P. falciparum in erythrocytes, SYBR Green DNA, 72 h; series mostly up to 28.7 µM
Summary of the method: as §1

CP191 = assay: as above; conditions: P. falciparum in erythrocytes, SYBR Green DNA, 72 h; series mostly up to 28.7 µM
Summary of the method: as §1

CP194 = assay: as above; conditions: P. falciparum in erythrocytes, SYBR Green DNA, 72 h; series mostly up to 28.7 µM
Summary of the method: as §1

CP217 = assay: as above; conditions: P. falciparum in erythrocytes, SYBR Green DNA, 72 h; series mostly up to 28.7 µM
Summary of the method: as §1

CP237 = assay: as above; conditions: P. falciparum in erythrocytes, SYBR Green DNA, 72 h; series mostly up to 28.7 µM
Summary of the method: as §1

CP238 = assay: as above; conditions: P. falciparum in erythrocytes, SYBR Green DNA, 72 h; series mostly up to 28.7 µM
Summary of the method: as §1

CP252 = assay: as above; conditions: P. falciparum in erythrocytes, SYBR Green DNA, 72 h; series mostly up to 28.7 µM
Summary of the method: as §1

CP265 = assay: as above; conditions: P. falciparum in erythrocytes, SYBR Green DNA, 72 h; series mostly up to 28.7 µM
Summary of the method: as §1

CP286 = assay: as above; conditions: P. falciparum in erythrocytes, SYBR Green DNA, 72 h; series mostly up to 28.7 µM
Summary of the method: as §1

DFO2036 = assay: as above; conditions: P. falciparum in erythrocytes, SYBR Green DNA, 72 h; series mostly up to 28.7 µM
Summary of the method: as §1

DIV30 = assay: as above; conditions: P. falciparum in erythrocytes, SYBR Green DNA, 72 h; series mostly up to 28.7 µM
Summary of the method: as §1

Dd2 = assay: as above; conditions: P. falciparum in erythrocytes, SYBR Green DNA, 72 h; series mostly up to 28.7 µM
Summary of the method: as §1

N140 = assay: as above; conditions: P. falciparum in erythrocytes, SYBR Green DNA, 72 h; series mostly up to 28.7 µM
Summary of the method: as §1

P94_40 = assay: as above; conditions: P. falciparum in erythrocytes, SYBR Green DNA, 72 h; series mostly up to 28.7 µM
Summary of the method: as §1

CC12C=CC(=O)C=C1[C@@H](F)CC1C2C(O)CC2(C)C1CC[C@]2(O)C(=O)CO (stereo not given in full)
inactive: Potency [1] | activity, negative = inhibition ([2]; parasite line A) 4.43% | activity, negative = inhibition ([2]; parasite line B) 5.63% | Potency (3D7) | Potency (AA1029) | Potency (AS120) | Potency (ATS189) | Potency (CP185) | Potency (CP191) | Potency (CP194) | Potency (CP217) | Potency (CP237) | Potency (CP238) | Potency (CP252) | Potency (CP265) | Potency (CP286) | Potency (DFO2036) | Potency (DIV30) | Potency (Dd2) | Potency (N140) | Potency (P94_40)

COC(c1ccccc1)(c1ccccc1)C(Oc1nc(C)cc(C)n1)C(=O)O (stereo not given)
inactive: Potency [1] | activity, negative = inhibition ([2]; parasite line A) 2.94% | activity, negative = inhibition ([2]; parasite line B) 8.39% | Potency (3D7) | Potency (AA1029) | Potency (AS120) | Potency (ATS189) | Potency (CP185) | Potency (CP191) | Potency (CP194) | Potency (CP217) | Potency (CP237) | Potency (CP238) | Potency (CP252) | Potency (CP265) | Potency (CP286) | Potency (DFO2036) | Potency (DIV30) | Potency (Dd2) | Potency (N140) | Potency (P94_40)

CC1CCC(C(C)C)C(O)C1 (stereo not given)
inactive: Potency [1] | activity, negative = inhibition ([2]; parasite line A) 7.33% | activity, negative = inhibition ([2]; parasite line B) 4.66% | Potency (3D7) | Potency (AA1029) | Potency (AS120) | Potency (ATS189) | Potency (CP185) | Potency (CP191) | Potency (CP194) | Potency (CP217) | Potency (CP237) | Potency (CP238) | Potency (CP252) | Potency (CP265) | Potency (CP286) | Potency (DFO2036) | Potency (DIV30) | Potency (Dd2) | Potency (N140) | Potency (P94_40)

C=CCn1c(=O)n(C2OC(CO)C(O)C2O)c2nc(N)[nH]c(=O)c21 (stereo not given)
inactive: Potency [1] | activity, negative = inhibition ([2]; parasite line A) 5.09% | activity, negative = inhibition ([2]; parasite line B) -6.68% | Potency (3D7) | Potency (AA1029) | Potency (AS120) | Potency (ATS189) | Potency (CP185) | Potency (CP191) | Potency (CP194) | Potency (CP217) | Potency (CP237) | Potency (CP238) | Potency (CP252) | Potency (CP265) | Potency (CP286) | Potency (DFO2036) | Potency (DIV30) | Potency (Dd2) | Potency (N140) | Potency (P94_40)

O=C1CC[C@H](C(=O)N[C@@H]2C[C@H]2c2ccccc2)N1
inactive: Potency [1] | activity, negative = inhibition ([2]; parasite line A) 10.5% | activity, negative = inhibition ([2]; parasite line B) 18.1% | Potency (3D7) | Potency (AA1029) | Potency (AS120) | Potency (ATS189) | Potency (CP185) | Potency (CP191) | Potency (CP194) | Potency (CP217) | Potency (CP237) | Potency (CP238) | Potency (CP252) | Potency (CP265) | Potency (CP286) | Potency (DFO2036) | Potency (DIV30) | Potency (Dd2) | Potency (N140) | Potency (P94_40)

CCCCC/C(C=O)=C/c1ccccc1
inactive: Potency [1] | activity, negative = inhibition ([2]; parasite line A) -0.781% | activity, negative = inhibition ([2]; parasite line B) -10.8% | Potency (3D7) | Potency (AA1029) | Potency (AS120) | Potency (ATS189) | Potency (CP185) | Potency (CP191) | Potency (CP194) | Potency (CP217) | Potency (CP237) | Potency (CP238) | Potency (CP252) | Potency (CP265) | Potency (CP286) | Potency (DFO2036) | Potency (DIV30) | Potency (Dd2) | Potency (N140) | Potency (P94_40)

O=[N+]([O-])O[C@H]1CO[C@H]2[C@@H]1OC[C@H]2O
inactive: Potency [1] | activity, negative = inhibition ([2]; parasite line A) 14.3% | activity, negative = inhibition ([2]; parasite line B) -1.17% | Potency (3D7) | Potency (AA1029) | Potency (AS120) | Potency (ATS189) | Potency (CP185) | Potency (CP191) | Potency (CP194) | Potency (CP217) | Potency (CP237) | Potency (CP238) | Potency (CP252) | Potency (CP265) | Potency (CP286) | Potency (DFO2036) | Potency (DIV30) | Potency (Dd2) | Potency (N140) | Potency (P94_40)

CNC1C(O)C(OC2C(N)CC(N)C(OC3OC(CN)=CCC3N)C2O)OCC1(C)O (stereo not given)
inactive: Potency [1] | activity, negative = inhibition ([2]; parasite line A) 16.7% | activity, negative = inhibition ([2]; parasite line B) -10.7% | Potency (3D7) | Potency (AA1029) | Potency (AS120) | Potency (ATS189) | Potency (CP185) | Potency (CP191) | Potency (CP194) | Potency (CP217) | Potency (CP237) | Potency (CP238) | Potency (CP252) | Potency (CP265) | Potency (CP286) | Potency (DFO2036) | Potency (DIV30) | Potency (Dd2) | Potency (N140) | Potency (P94_40)

CC(O)C(N)C(=O)O (stereo not given)
inactive: Potency [1] | activity, negative = inhibition ([2]; parasite line A) 4.5% | activity, negative = inhibition ([2]; parasite line B) 11.6% | Potency (3D7) | Potency (AA1029) | Potency (AS120) | Potency (ATS189) | Potency (CP185) | Potency (CP191) | Potency (CP194) | Potency (CP217) | Potency (CP237) | Potency (CP238) | Potency (CP252) | Potency (CP265) | Potency (CP286) | Potency (DFO2036) | Potency (DIV30) | Potency (Dd2) | Potency (N140) | Potency (P94_40)

Cc1ccc(Nc2ncccc2C(=O)O)cc1C
inactive: Potency [1] | activity, negative = inhibition ([2]; parasite line A) 6.4% | activity, negative = inhibition ([2]; parasite line B) 7.72% | Potency (3D7) | Potency (AA1029) | Potency (AS120) | Potency (ATS189) | Potency (CP185) | Potency (CP191) | Potency (CP194) | Potency (CP217) | Potency (CP237) | Potency (CP238) | Potency (CP252) | Potency (CP265) | Potency (CP286) | Potency (DFO2036) | Potency (DIV30) | Potency (Dd2) | Potency (N140) | Potency (P94_40)
